The structures appear in SMILES notation. This is part of a sample that, as a whole, favours compounds with a hit. Of some 83,000 tested, about 20% had one in any assay.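 In brief: 96-well plates, 48 h treatment, single concentration, percent growth endpoint.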 Active and inactive are the calls of the source. Rule for the calls: active = growth percent below 10; inactive = the rest.

The test system of this test is MDA-MB-468 breast. Briefly: NCI-60 one-dose screen, 48 h (100 = growth as untreated, 0 = no growth, -100 = all killed). The conditions noted are these: 10 µM unless noted.
Regarding `CC/C(Cc1ccccc1)=C(\c1ccc(OCCN2CCCCCC2)cc1)c1ccc(OC(=O)NCc2ccccc2)cc1`, the growth is 53.3% (inactive). Take `Cc1ccc2c(c1)nc(C)n2-c1ncnc2c1CC(C)c1cc(O)ccc1N2C` (stereo not given): the growth was 10% (inactive). Next, `CCOC(=O)c1c(NS(=O)(=O)c2ccc(C)cc2)sc2c1CCC1(C2)OCCO1`: 87.6% (inactive); `O=S(=O)(NCCCNc1cc(-c2cn(-c3ccccc3)nc2-c2cccc(O)c2)ccn1)c1cccc(F)c1`: 7.62% (active); `COc1cc(/C=C/C(=O)c2ccc(NC(=O)CSc3nnc(-c4cc(-c5ccccc5)nc5ccccc45)n3-c3ccccc3)cc2)cc(OC)c1OC`: 81.5% (inactive).

`O=C1c2ccccc2-c2c1c1ccncc1c(=O)n2CCCn1ccnc1`: the growth is 28% (inactive). With `CSc1nnc(-c2cnn3c2NC(c2ccccc2)C3)n1-c1ccc(C(F)(F)F)cc1` (stereo not given), the growth is 71.1% (inactive). Take `CC1Cc2ccc(OCCN(C)C)cc2C1=O` (stereo not given): the growth is 96.2% (inactive).

Regarding `CCOc1cccc(NC2=C(Br)C(=O)C(C)=C(C)C2=O)c1`, the growth is -65.7% (active).

In the case of `COc1ccc(-c2nc(-c3nc4ccc(Cl)cc4[nH]3)c3ccccn23)cc1`, the growth is 61.5% (inactive).

As for `CS(=O)CCCCCN=C=S` (stereo not given), the growth was -11.3% (active). `COc1ccc(/C=C2\Oc3cc(C)c(Cl)cc3C2=O)cc1OC`: the growth is 110% (inactive).

Regarding `CCOC(=O)Oc1c(OC)cc(C(=O)c2ccc(OC)c(O)c2OC)cc1OC`, the growth is 19.8% (inactive). On to `CCCCCc1ccnc(CC(=O)c2ccc(OC)cc2)c1`, for which the growth was 65.5% (inactive).

For `COc1ccc(/C=C/C(=O)c2cc(OC)c(OC)c(OC)c2)cc1OCc1cn(Cc2ccc(F)cc2)nn1`, the growth was 25.2% (inactive).

The values above are taken from PubChem BioAssay (NCI).
